High-throughput results deposited in PubChem by The Scripps Research Institute Molecular Screening Center.
ssDAF12 agonist: S. stercoralis DAF-12 activation, primary screen; activation, % at 6.8 µM; HEK293 ssDAF-12/GRIP1 lit1-tk-luc reporter, luminescence; % of 3 µM dafachronic acid response; 370,000 compounds, 1% hits;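 active = activation above the mean over all tested compounds plus 3 SD, cut at about 0.9% in these data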
DAX1 inh-1: DAX1 (NR0B1) inhibition, primary screen | HEK293T StAR-luciferase reporter, SF-1/DAX-1 repression relief | inhibition, % at 6.8 µM | 370,000 compounds, 1.1% hits;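 active = inhibition above the mean over all tested compounds plus 3 SD, cut at about 3.6% in these data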;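 also: higher inhibition means more luminescence from relief of DAX-1 repression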
hgDAF-12 ag: hgDAF-12 agonism, primary luciferase screen; HEK293 GAL4-hgDAF12 UAS-luciferase reporter, agonist luminescence; normalized to butyrate control; activation, % at 6.8 µM; 370,000 compounds, 1.8% hits;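 active = activation above a cutoff set at the mean of all screened compounds plus 3 SD, cut at about 10% in these data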
hcDAF12 agonist: activators of H. contortus DAF-12 nuclear receptor; HEK293 hcDAF-12 lit1-tk-luc reporter, luminescence; 0% DMSO, 100% Δ7-dafachronic acid; activation, % at 6.8 µM; 370,000 compounds, 1.4% hits; AID 652067;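 active = activation above the mean of all tested compounds plus 3 SD, cut at about 5.5% in these data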
DAX1 inh-2: inhibitors of human orphan nuclear receptor DAX1 (NR0B1). P51843. HEK293 Gal4-DAX1 luciferase reporter, luminescence. inhibition, % at 6.75 µM. 340,000 compounds, 0.99% hits;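 active = inhibition above the mean over all tested compounds plus 3 SD, cut at about 4.2% in these data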;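 also: inhibition shows as a rise in luminescence from relieved DAX1 repression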
Target sequence (P51843 207-470 limits assumed): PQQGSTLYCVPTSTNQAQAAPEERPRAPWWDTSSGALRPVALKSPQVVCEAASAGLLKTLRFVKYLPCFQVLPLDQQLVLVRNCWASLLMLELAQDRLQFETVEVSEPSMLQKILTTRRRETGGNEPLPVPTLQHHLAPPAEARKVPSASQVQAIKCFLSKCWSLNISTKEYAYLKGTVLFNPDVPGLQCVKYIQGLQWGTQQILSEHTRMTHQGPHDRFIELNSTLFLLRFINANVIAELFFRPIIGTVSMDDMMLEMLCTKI
A number is an active result; i = inactive; nt = no result shown. Only some compounds are listed: those with a hit (about 4.1% of all), similar ones and a draw of the others.

SMILES	ssDAF12 agonist	DAX1 inh-1	hgDAF-12 ag	hcDAF12 agonist	DAX1 inh-2
Cc1ccc(F)c(S(=O)(=O)NC(=O)C2(C)CCN2C(=O)c2ccccc2)c1 (stereo unspecified)	i	i	i	i	nt
Cc1cc(C)cc(C(=O)OCCN(C)C2CN(Cc3cn(Cc4ccccc4C(F)(F)F)nn3)S(=O)(=O)C2)c1 (stereo unspecified)	i	i	i	i	nt
C=CCn1c(SCC(=O)Nc2ccccc2-c2ccccc2)nnc1-c1ccc(Cl)cc1	i	i	i	i	nt
CC(C)NC(=O)c1cc2c(-c3ccc(Cl)cc3)nn(C)c2s1	i	i	i	i	4.4
O=C(CNC(=O)c1ccccc1Cl)c1ccccc1	i	i	12.5	i	i
Clc1ccc(-n2ncc3c(NCc4ccco4)ncnc32)cc1	i	i	13	i	i
CCc1cc2c(=O)c(-c3nc(C)cs3)coc2cc1O	i	i	i	i	i
CC1CCC2(CC1)CCC2NCc1ccc(Br)cc1 (stereo unspecified)	i	nt	i	i	nt
CN1CCN(c2ccc3c(c2)Oc2ccccc2CN(Cc2cn(Cc4ccccc4C(F)(F)F)nn2)S3(=O)=O)CC1	i	i	i	i	nt
Cc1cccc(NC(=O)CCSc2ccccn2)c1	i	i	i	i	i
COc1ccccc1C(=O)NNC1=C(C(=O)C(F)(F)F)CCC1	0.9	i	i	i	i
C/C=C/c1ccc2c(c1)O[C@H](CN(C)C(=O)NC1CCCC1)[C@H](C)CN([C@H](C)CO)S2(=O)=O	i	i	i	i	i
COc1ccccc1NC(=O)CSc1nnc(-c2ccccc2)o1	i	5.4	10.7	i	5.2
CCCNC(=O)C1(C)CCCN(C(=O)c2ccc(F)cc2Cl)C1 (stereo unspecified)	i	i	i	i	nt
CC(c1c[nH]c2ccccc12)c1c[nH]c2ccc(Br)cc12 (stereo unspecified)	i	i	i	5.6	nt
COc1ccccc1NC(=S)NNC(=O)c1ccncc1	i	i	i	i	i
Cc1ccc(/C=N/N2CCOCC2)s1	i	i	i	i	5.6
O=C(Cn1cncn1)c1ccccc1	i	i	i	i	5.7
CCc1ccc(NC(=O)C(=O)NCC2CCCO2)cc1 (stereo unspecified)	i	4.3	i	i	4.6
Cc1ccc(OCC(=O)O/N=C(\N)c2cccc([N+](=O)[O-])c2)cc1C	i	i	i	6.0	i
O=C(Nc1ccc(OC(F)(F)F)cc1)c1cnccn1	i	i	i	i	6.4
Cc1ccccc1NC(=O)OC1CCC12CCC(c1ccccc1)CC2 (stereo unspecified)	i	i	i	i	nt
Cc1nc(NC(=S)NC(=O)COc2ccc(Cl)cc2)ccc1Br	i	i	i	i	6.0
Cc1ccc(C(=O)Nc2nnc(COCCO)s2)cc1	1.0	i	i	6.0	nt
O=C(O)c1ccc(-c2ccccc2)[nH]c1=O	i	i	i	i	5.4
SMILES	ssDAF12 agonist	DAX1 inh-1	hgDAF-12 ag	hcDAF12 agonist	DAX1 inh-2
O=C(CSc1nnc(Cc2cccs2)n1-c1ccc(Cl)cc1)Nc1ccc(OCc2ccccc2)cc1	i	i	i	i	nt
O=C(CCCc1ccccn1)c1ccc(-c2ccccc2)cc1	0.9	i	i	i	i
CCn1c2ccccc2c2cc(NC(=O)COC(=O)c3cc(Cl)cc(Cl)c3)ccc21	i	i	i	i	nt
Cc1ccc(F)cc1C(=O)N1CCCC(c2cc(C(=O)NCc3ccccc3)no2)C1 (stereo unspecified)	i	4.0	i	i	nt
O=C(NCCN1CCc2ccccc2C1)C1CCN(S(=O)(=O)N2CCCCC2)CC1	i	i	i	i	i
CCCCN(C)CCCNC(=O)Cn1cc2c(n1)-c1c(oc(C(=O)N3CCCC3)c1C)CC2	i	i	i	i	i
Cc1cccc(NC(=S)NC(=O)c2cccs2)n1	i	i	i	i	i
O=C(COC(=O)c1ccc(F)cc1Cl)NC1CCCCCCC1	i	i	i	i	i
COCCC(=O)N1CCC(C(=O)Nc2ccc(Oc3ccccc3)nc2)CC1	i	i	i	5.8	i
Cc1cc(C)c(Cn2c(=O)[nH][nH]c2=O)cc1Cn1c(=O)[nH][nH]c1=O	i	i	i	i	i
O=S1(=O)c2ccc(Br)cc2OC[C@@H](Cc2ccccc2)N1Cc1cn(Cc2ccccc2)nn1	i	i	i	i	nt
Brc1c(CSc2nc3ccccc3o2)nc2ncccn12	i	i	i	i	i
O=C(NC(=S)Nc1ccc(N2CCOCC2)cc1)c1cccs1	i	4.0	12.1	i	i
COc1ccc(C(=O)NC2=NCCS2)cc1	i	i	12	i	i
O=C1/C(=C/N(C(=O)c2ccco2)c2ccc(Br)cc2)Sc2ccccc21	nt	nt	nt	nt	4.7
Cn1c(-c2ccccc2Br)n[nH]c1=S	i	i	i	5.6	i
Cc1ccc(C)c(NC(=O)CSc2nnc(-c3ccccc3)o2)c1	i	i	i	i	i
Cc1ccc(-c2noc(CSc3ccccc3)n2)cc1	i	3.9	12	i	i
CCOC(=O)CC[C@@]1(C(=O)OCC)C[C@@H](CC(=O)NCc2cccs2)C(=O)N2CCCC=C21	i	i	i	i	nt
c1ccc(-c2nc(-c3ccccn3)no2)cc1	i	i	i	6.4	i
CCN(CC)CCNC(=O)c1ccc(NC(=O)c2cccc(S(=O)(=O)N3c4ccccc4CC3C)c2)cc1 (stereo unspecified)	i	i	i	i	i
O=C(/C=C/c1ccc2c(c1)OCO2)Nc1nc2ccc(F)cc2s1	i	i	i	i	4.8
C=CCN1[C@H](Cc2ccccc2)COc2cccc(N3CCCC3)c2S1(=O)=O	i	i	i	i	nt
COc1ccc(S(=O)(=O)N2CCN(C(=O)C3CC3)CC2)cc1	i	i	i	i	4.2
COC(=O)[C@H](CC(C)C)N1Cc2nnn(Cc3ccccc3)c2-c2cc(F)ccc2S1(=O)=O	i	i	i	i	nt
SMILES	ssDAF12 agonist	DAX1 inh-1	hgDAF-12 ag	hcDAF12 agonist	DAX1 inh-2
CC(C)[C@H](NC(=O)c1ccc(Cl)c([N+](=O)[O-])c1)C(=O)NCc1ccc(F)cc1	i	i	i	i	4.6
O=C(Cc1cccs1)NC1CCCCN(Cc2cccc(Cl)c2)C1=O (stereo unspecified)	i	i	i	i	nt
CC(=O)[C@@]1(O)Cc2c(O)c3c(c(O)c2[C@H](O[C@H]2C[C@H](N)[C@H](O)[C@H](C)O2)C1)C(=O)c1ccccc1C3=O	3.6	i	i	i	nt
N#Cc1ccccc1NC(=S)NC(=O)c1cccs1	i	i	i	6.0	i
C=CCOc1ccc2c3c(c(=O)oc2c1)CCCC3	i	i	i	i	4.3
COc1ccc(-c2cc3ccccc3oc2=O)cc1	i	i	13	i	i
Cc1nc2sc(C(=O)NC3CC3)c(N)c2c(C)c1Cl	0.9	i	i	i	nt
CC(C)CN1C(=O)CSCC1(C)C(=O)NCc1ccccc1 (stereo unspecified)	i	i	i	i	nt
COc1ccc(CNC(=O)CN2C(=O)c3ccccc3C2=O)cc1	i	i	i	i	i
CN(C)/C=C(/C(=O)c1ccccc1Cl)S(=O)(=O)c1ccccc1	i	i	i	i	i
